Measured values reported in PubChem BioAssay AID1851 (National Center for Advancing Translational Sciences (NCATS), 2009).
Several values for one entry are separate records, joined by “and”; a condition that tells them apart may be missing. Equal entries are not always repeated. Among all 16,000 compounds or so, about 5,700 (36%) were called active. Inconclusive results (about 24%) are left out. The list shows a part of the results. Values without a mark were called inactive. Calls follow the shape of the dose curve; as a rule, active = well fitted curve in the direction sought with a large enough effect; inconclusive = small, poorly fitted or top-dose-only effect, or effect the other way; inactive = no such curve, though single readings can be large or run the other way.

These compounds were tested against Cytochrome P450 1A2 (Homo sapiens) (UniProt P05177) (assay: Cytochrome panel assay with activity outcomes). Settings: recombinant CYP, pro-luciferin dealkylation, luminescence, p450-cyp1a2; series mostly up to 57.1 µM; activity, negative = inhibition: at the top concentration.
Cytochrome P450 1A2 (Homo sapiens), sequence (P05177 whole entry, looked up): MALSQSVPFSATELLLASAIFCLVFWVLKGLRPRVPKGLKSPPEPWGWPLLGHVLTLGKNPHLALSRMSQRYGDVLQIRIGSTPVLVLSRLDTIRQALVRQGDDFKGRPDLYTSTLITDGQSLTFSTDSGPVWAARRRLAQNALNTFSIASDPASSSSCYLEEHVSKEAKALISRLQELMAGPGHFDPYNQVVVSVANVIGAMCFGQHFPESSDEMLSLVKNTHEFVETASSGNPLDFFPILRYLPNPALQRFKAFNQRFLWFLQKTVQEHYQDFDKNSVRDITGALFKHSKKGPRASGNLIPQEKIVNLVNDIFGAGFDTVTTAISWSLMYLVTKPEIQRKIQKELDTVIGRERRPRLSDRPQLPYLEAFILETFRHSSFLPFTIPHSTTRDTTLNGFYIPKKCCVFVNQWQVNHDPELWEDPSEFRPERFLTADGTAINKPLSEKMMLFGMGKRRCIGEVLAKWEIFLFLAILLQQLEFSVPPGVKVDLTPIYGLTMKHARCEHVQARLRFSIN
% is scaled to controls: 0 for no effect and ±100 for the full control effect.

Row | SMILES | AC50 | activity, negative = inhibition
1 | CCC(=O)O[C@H]1CC[C@H]2[C@@H]3CCC4=CC(=O)CC[C@]4(C)[C@H]3CC[C@]12C |  | -18% [at 25.6 µM]
2 | CCCCCCCCCCCCCC(=O)O[C@H]1[C@@H](C)[C@@]2(O)[C@@H](C=C(CO)C[C@]3(O)C(=O)C(C)=C[C@@H]23)C2C(C)(C)[C@]21OC(C)=O (stereo not given in full) |  | -12.3%
3 | COc1ccc2c(c1OC)C(=O)O[C@H]2[C@H]1c2cc3c(cc2CCN1C)OCO3 |  | -13.2% [at 25.6 µM]
4 | COC(=O)[C@@H]1[C@@H](O)[C@@]2(O)c3c(OC)cc(OC)cc3O[C@@]2(c2ccc(OC)cc2)[C@H]1c1ccccc1 |  | -2.88% [at 11.4 µM]
5 | CC(C)CNC(=S)NC1CC2CCCC(C1)N2Cc1ccco1 (stereo not given) |  | 4.27%
6 | NCC[Se][Se]CCN | 3.16 µM (active) | 
7 | CN1C(=O)C(=Cc2ccccc2Oc2ccc(Cl)c(F)c2)C(=O)N(C)C1=O | 22.4 µM (active) | 
8 | C(#CCN1CCCC1)CN1CCCC1 |  | 1.87% [at 25.6 µM]
9 | CCCC[N+]1(C)[C@@H]2CC(OC(=O)[C@@H](CO)c3ccccc3)C[C@H]1[C@H]1O[C@H]12 (stereo not given in full) |  | 1.42%
10 | CC(=O)O[C@@H]1CN2CCC1CC2 |  | -10.4%
11 | O=C(O)CC[N+](=O)[O-] |  | -2.88%
12 | CC(C)C[C@H](NP(=O)(O)O[C@@H]1O[C@@H](C)[C@@H](O)[C@@H](O)[C@H]1O)C(=O)N[C@@H](Cc1c[nH]c2ccccc12)C(=O)O |  | -1.79%
13 | CN1[C@@H]2CC[C@H]1CC(O[C@@H](c1ccccc1)c1ccc(Cl)cc1)C2 (stereo not given in full) |  | -6.52%
14 | C[C@@H]1[C@@H](C)N1C[C@H](O)Cn1ccnc1[N+](=O)[O-] (stereo not given in full) |  | -13.2% [at 11.4 µM]
15 | N[C@H](Cc1c[nH]c2ccccc12)P(=O)(O)O |  | -15.7% [at 11.4 µM]
16 | c1cc(CN2CCCC3(CCNCC3)C2)ccn1 |  | -1.58%
17 | O=P(O)(O)c1ccccc1 (tested in a mixture with another compound) |  | 7.14% [at 11.4 µM]
18 | CCCN(CCC)C1Cc2cc(OC)c(OC)cc2C1 |  | -8.24%
19 | CN(C)CCCc1cccnc1 |  | -10.2% [at 2.29 µM]
20 | CN1C2C=C3C(C#N)=C(N)C(C#N)(C#N)[C@H](c4c(F)cccc4F)[C@H]3C1CC2 (stereo not given in full) |  | -20.5%
21 | CC(C)Oc1cccnc1N(C)C1CCN(Cc2ccccc2)CC1 | inactive | 
22 | O[Si@](CCCN1CCCCC1)(c1ccc(F)cc1)C1CCCCC1 |  | -13.9%
23 | O=C(NCP(=O)(O)O)c1cccnc1 |  | -11.9% [at 11.4 µM]

Row | SMILES | AC50 | activity, negative = inhibition
24 | C[C@H](CC(C#N)(c1ccccc1)c1ccccc1)N1CCCCC1 |  | 7.09% [at 2.29 µM]
25 | CC(C)NC(=O)N1CCC2(CC1)CCN(C(=O)Oc1ccccc1)CC2 |  | 3.33%
26 | C[N+](C)(C)[C@H](Cc1c[nH]c(=S)[nH]1)C(=O)O |  | -18.9% [at 11.4 µM]
27 | O=c1c2ccccc2nc(N2CCCC2)n1-c1ccc(Cl)cc1 | 5.01 µM (active) | 
28 | CS(=O)(=O)Nc1ccc(Cc2noc(-c3ccc4[nH]cc(CCN)c4c3)n2)cc1 | 0.0316 µM (active) | 
29 | COc1ccc2c(c1OC)CN1CCc3cc4c(cc3[C@H]1C2)OCO4 | 1.58 µM (active) | 
30 | CN(C)CCC(=O)[C@@]1(O)CC[C@H]2[C@H]3CC=C4C[C@@H](O)CC[C@]4(C)[C@H]3CC[C@]21C |  | -5.71% [at 11.4 µM]
31 | CC[N@+]1(C)CCC[C@@H](OC(=O)C(O)(c2ccccc2)c2ccccc2)C1 |  | 2.32% [at 25.6 µM]
32 | N[C@H]1C[C@H]1c1ccccc1 | 5.01 µM (active) | 
33 | c1ccc(N2CCC3(CCNCC3)CC2)cc1 |  | -18.3%
34 | CN1[C@@H]2CC[C@H]1CC(O)C2 (stereo not given in full) |  | -12.5% [at 25.6 µM]
35 | N=C(N)SCc1ccc(Cl)c2ccccc12 (tested in a mixture with another compound) | 251 nM (active) and 158 nM (active) | 
36 | CCS(=O)(=O)Nc1cccc(C(=C2CCCCC2)c2cnc[nH]2)c1 | 0.316 µM (active) | 
37 | Cc1ncc([N+](=O)[O-])n1CCN=[N+]=[N-] |  | -9.71% [at 11.4 µM]
38 | C[C@H](CCC(=O)O)[C@H]1CC[C@]2(C)[C@@H]3C(=O)C[C@H]4C(C)(C)[C@@H](O)CC[C@]4(C)[C@H]3C(=O)C[C@@]12C |  | -10.7% [at 11.4 µM]
39 | CN[C@H](Cc1ccccc1)c1cccc(OC)c1O |  | -11.6% [at 11.4 µM]
40 | O=NN(Cc1ccc(Cl)cc1)[C@@H](C(=O)O)c1ccccc1 | 5.01 µM (active) | 
41 | NS(=O)(=O)c1cc([C@@]2(O)NC(=O)c3ccccc32)ccc1Cl |  | -4.19% [at 25.6 µM]
42 | COC(=O)[C@H](N)CCCN=C(N)N[N+](=O)[O-] |  | -6.84%
43 | C=C1CC[C@H](O)C/C1=C/C=C1\CCC[C@]2(C)[C@H]1CC[C@H]2[C@@H](C)CCCC(C)C |  | -3.1% [at 25.6 µM]
44 | NCCc1c[nH]c2ccc(O)cc12 | 2 µM (active) | 
45 | CN1[C@H](CC(=O)c2ccccc2)CCC[C@H]1C[C@H](O)c1ccccc1 | 15.8 µM (active) | 
